Experimental data published in PubChem BioAssay AID588335 (The Scripps Research Institute Molecular Screening Center, 2011).
In all, about 360,000 compounds went through this assay and about 4,500 (1.2%) were called active. Only a selection was taken, and actives are over-represented in it overall. A number with no mark means an inactive call. No stated cut-off is given here; in the data, active means inhibition above about 30%; inactive means the rest.

Assay: inhibition of GDH and TPI enzymes – biochemical, absorbance, full deck, artefact control for M. tuberculosis FBA inhibitor project, primary screen (AID 588335);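 further: 0% = DMSO wells and 100% = wells lacking the enzyme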
Conditions: GDH-TPI coupled enzyme counterscreen, NADH absorbance; at 4.8 µM; active compounds read high

In order of falling inhibition:
1. COc1ccc(OC)c(/C=N/NC(=O)CSc2nnc(C)n2-c2ccccc2)c1  30.2%
2. COc1ccc(/C=C/C(=O)OCC(=O)NC2CCCCCC2)cc1OC  27.3%
3. Cc1c(C=O)c2ccccn2c1C(=O)c1ccncc1  23.7%
4. CCOc1ccc(-n2c(SCC(=O)OC)nc3sc4c(c3c2=O)CCN(C)C4)cc1  22.9%
5. Cc1c(C(=O)OC(C)C)sc(NC(=O)c2cccnc2)c1C#N  20.9%
6. O=C(NN=CC=Cc1ccccc1)C(O)C(O)C(=O)NN=CC=Cc1ccccc1 (stereo not given)  20.2%
7. CCOc1ccc(-n2c(SCC(=O)Nc3ccc(OC)cc3)nc3sc4c(c3c2=O)CCN(C)C4)cc1  19.9%
8. COc1cc(/C=N/NC(=O)Nc2ccccc2)ccc1OCCOc1ccccc1C  18.8%
9. CCC(=O)c1ccc(OC(=O)/C=C/c2cc(OC)c(OC)c(OC)c2)cc1  14.9%
10. CCCSc1nc2sc3c(c2c(=O)n1-c1ccc(OC)cc1)CCN(C)C3  14.5%
11. CSc1ccc(/C=C/C(=O)NC23CC4CC(CC(C4)C2)C3)cc1  14.4%
12. Cc1sc(NC(=O)C2=COCCO2)c(C#N)c1C  13.8%
13. Cc1cc(C)cc(OCC(=O)NNC(=O)c2cc3ccccc3oc2=O)c1  11.9%
14. CCCc1nc(N2CCN(C)CC2)c2sc(=S)n(-c3ccccc3)c2n1  11.9%
15. Cc1cccc(S(=O)(=O)N2CN(CC3CCCO3)c3nc4ccccc4nc32)c1 (stereo not given)  11.8%
16. CCOc1ccc2ccccc2c1/C=N/NC(=O)c1c(C)cc(C)[nH]c1=O  11.8%
17. CCOc1ccccc1NC(=O)C1CCCN(S(=O)(=O)c2ccccc2)C1 (stereo not given)  11.6%
18. COc1ccc(OC)c(/C=N/NC(=O)c2ccc[n+](CC(=O)c3ccccc3)c2)c1  11.2%
19. O=c1cc(N2CCCCC2)c(-c2ccccc2)nn1Cc1cccc(F)c1  10.7%
20. CCOc1ccc2[nH]c(=O)c(CN(CCCO)C(C)=O)cc2c1  10.1%
21. COc1ccc(N2CCN(C(=O)CNS(=O)(=O)c3ccc(C)c(C)c3)CC2)cc1  10.1%
22. CCN1C(=O)[C@H]2[C@@H](c3ccc(SC4CCCCC4)c(OC)c3)N[C@@](Cc3ccccc3)(C(=O)OC)[C@H]2C1=O  9.48%
23. COc1cccc(/C=C/C(=O)Nc2ccc3c(c2)OCCO3)c1  9.4%
24. COc1ccc(OC)c(/C=C/C(=O)c2ccc3c(c2)OCO3)c1  7.32%
25. COc1ccc2[nH]c(=O)c(CNc3ccc(C)c(C)c3)cc2c1  7.26%
26. O=C(CNS(=O)(=O)c1ccc2c(c1)OCCCO2)N1CCN(c2ccc(F)cc2)CC1  6.99%
27. CCn1c(SCC(=O)Nc2ccc(Br)cc2)nc2sc3c(c2c1=O)CCN(C)C3  6.95%
28. CC(C)c1ccccc1OCC(O)CN(CC(O)COc1cccc2ccccc12)C(C)C (stereo not given)  6.49%
29. CN(C(=O)c1cccc(NC(=O)Cc2ccc([N+](=O)[O-])cc2)c1)C1CCC1  6.17%
30. Nc1ncnc(Nc2cccc(Cl)c2Cl)n1  6.09%
31. Cc1c(C(=O)NC2CCCCC2)oc2ccccc12  5.98%
32. COc1ccc(CCC(=O)Nc2ccc(Cl)c(S(=O)(=O)N3CCOCC3)c2)cc1OC  5.73%
33. COc1cc(/C=C/C(=O)OCC(=O)N2CCOCC2)ccc1OCC#N  5.68%
34. CCc1ccc(-c2cc3c(=O)n(CC(=O)NCCCN4CCN(Cc5ccccc5)CC4)nc(C)n3n2)cc1  5.56%
35. Cc1nnsc1C(=O)N/N=C/c1cccc(C(F)(F)F)c1  5.54%
36. C[C@H]1CN([C@@H](C)CO)C(=O)CCCn2cc(nn2)CO[C@@H]1CN(C)S(=O)(=O)c1ccc(-c2ccccc2)cc1  5.15%
37. COc1ccc(S(=O)(=O)N(C)CC(=O)Nc2ccc3c(c2)OCCO3)cc1OC  5.05%
38. NS(=O)(=O)c1ccc(NC(=O)COC(=O)CCc2c[nH]c3ccccc23)cc1  4.09%
39. CCN(C(=O)Nc1cccc2ccccc12)c1ccccc1  3.9%
40. Cn1c(=O)c2c(nc(N3CCCCCC3)n2CC(O)COc2ccc(Cl)cc2)n(C)c1=O (stereo not given)  3.88%
41. O=C(NCc1ccc2c(c1)OCO2)c1cc2c(s1)CS(=O)(=O)C2  3.7%
42. COc1cccc(N2CC(C(=O)NCc3n[nH]c(=O)c4ccccc34)CC2=O)c1 (stereo not given)  3.52%
43. CC1(C)CC(=O)C(C2c3ccccc3S(=O)(=O)c3ccccc32)C(=O)C1  3.51%
44. OCC(O)C1OCOC(C(O)CO)C1O (stereo not given)  3.51%
45. CC1(C)Cc2ccccc2-c2nnc(-c3cccc(O)c3)n21  3.02%
46. CN(CC(=O)NCCc1ccc(S(N)(=O)=O)cc1)CC(=O)Nc1ccc(Cl)cc1  2.64%
47. CC(C)n1c(SCC(=O)Nc2ccccc2N2CCCCC2)nc2c1c(=O)n(C)c(=O)n2C  2.5%
48. CC1CCN(C(=O)c2ccc(S(=O)(=O)Cc3cc(F)ccc3F)c([N+](=O)[O-])c2)CC1  2.21%
49. COc1cccc2[nH]c(C(=O)NCCc3ccccc3)cc12  2.15%
50. CCCNS(=O)(=O)c1ccc(CCC(=O)NCc2cccnc2)cc1  1.83%
51. CCCCc1ccc(S(N)(=O)=O)cc1  1.6%
52. CCn1ccnc1CNC(=O)CC1C(=O)NCCN1CCCc1ccccc1 (stereo not given)  1.04%
53. CC(=O)Nc1ccc(S(=O)(=O)Nc2nc3n(n2)C(c2ccccc2)CC(=O)N3)cc1 (stereo not given)  0.72%
54. CN(C)S(=O)(=O)c1cccc(NC(=O)COc2ccc3ccccc3c2)c1  0.32%
55. CCCCn1c(N)c(N(CCOC)C(=O)c2sc3ccccc3c2Cl)c(=O)[nH]c1=O  0%
56. Cc1ccc(C)c(N2CCN(C(=O)CCc3nc(-c4cccc(C(F)(F)F)c4)no3)CC2)c1  0%
57. CCC(C)(C)NC(=O)C(c1ccc(O)cc1)N(Cc1ccco1)C(=O)CCC(=O)Nc1ccccn1 (stereo not given)  0%
58. O=C(NCc1cccnc1)c1cccnc1Sc1ccc(Cl)cc1  -0.62%
59. COc1cccc(C(=O)N/N=C(\C)c2cccc(NC(=O)c3ccc(F)cc3)c2)c1OC  -1.01%
60. NS(=O)(=O)c1ccc(CNC(=O)c2ccc(Cl)cc2[N+](=O)[O-])cc1  -1.13%
61. Cn1c(Cn2nnc3ccccc32)nnc1SCC(=O)c1ccccc1F  -1.22%
62. CN(C)S(=O)(=O)c1cccc(NC(=O)COC(=O)c2cc(=O)[nH]c(=O)[nH]2)c1  -1.24%
63. COc1cc(NC(=O)CCNC(=O)Cn2ccc3ccccc3c2=O)cc(OC)c1OC  -1.5%
64. Cc1cn(C)c(=O)n(C)c1=O  -2.08%
65. CCOC(=O)c1ccccc1NC(=S)N1CCC(C(N)=O)CC1  -2.65%
66. COc1ccc(-c2ccc(C(=O)NCCN3CCOCC3)c3occc23)c(C)c1  -2.68%
67. O=C(O)CC(c1ccccc1F)N1Cc2ccccc2C1=O (stereo not given)  -3.95%
68. Cc1ccc(-c2cc(C(=O)NN)n[nH]2)o1  -4.43%
69. CCN(CC)CC(=O)Nc1nn(-c2ccccc2)nc1C(N)=O  -4.59%
70. O=C(CCNS(=O)(=O)c1ccc(Br)s1)NCc1ccccc1Cl  -5.73%
71. Cc1ccc(-n2nc3c(c2NC(=O)CCC2CCCCC2)CS(=O)C3)cc1 (stereo not given)  -6.57%
72. CC(C)Cc1nc(Cl)c(C#N)c2c1CCC2  -7.66%
73. CC1(Oc2ccc(Cl)cc2)CCN(Cc2csc3ccccc23)C1 (stereo not given)  -8.04%
74. O=C(Nc1cc(C(F)(F)F)ccc1Cl)c1cc2nc3c(c(C(F)(F)F)n2n1)CCCC3  -11.5%

In the case of `COc1ccc(/C=N\NC(=O)c2sc(N)nc2C)cc1OC`, the inhibition is reported as 40.4% (active).
With `COc1ccccc1NC(=O)CSc1nc2sc3c(c2c(=O)n1-c1ccccc1)CCN(C)C3` the inhibition was 33.1% (active).
In the case of `CCSc1nc2sc3c(c2c(=O)n1-c1ccc(C)cc1)CCN(C)C3`, the inhibition is reported as 30.7% (active).
With `Cc1ccc(/C=N/NC(=S)Nc2cccc(S(=O)(=O)N(C)C)c2)o1` the inhibition was 55.8% (active).
In the case of `CCN(CC)C(=O)c1sc(NC(=O)c2ccco2)c(C#N)c1C`, the inhibition is reported as 33.3% (active).
For `COc1ccc(/C=N/NC(=O)c2ccc3c(c2)OCCO3)c(OC)c1`, the inhibition was 35.4% (active).
For `CN(C)c1ccc(C=NCCc2ccc(S(N)(=O)=O)cc2)cc1`, the inhibition was 54.4% (active).
For `COc1ccc(/C=C/C(=O)Nc2ccc3c(c2)OCCO3)cc1OC`, the inhibition was 33.3% (active).
With `COc1ccc(/C=C/C(=O)Nc2ccc(C34CC5CC(CC(O)(C5)C3)C4)cc2)cc1OC` the inhibition was 31% (active).
For `COc1cc(/C=C/C(=O)Nc2ccc(OC)c(S(=O)(=O)N3CCOCC3)c2)ccc1OCC#N`, the inhibition was 34.9% (active).
With `C=CCn1c(Cn2nnc3ccccc32)nnc1SCC(=O)N/N=C/c1cc(Br)cc(OC)c1O` the inhibition was 33.8% (active).
In the case of `COc1cc2cc(C(=O)N/N=C/c3cccc(OC)c3OC)[nH]c2cc1OC`, the inhibition is reported as 53.6% (active).
With `COc1ccc2[nH]c(C(=O)N/N=C/c3cc(OC)c(OC)c(OC)c3)cc2c1` the inhibition was 63% (active).
For `CCOc1ccc2[nH]c(C(=O)N/N=C/c3cccc(OC)c3OC)cc2c1`, the inhibition was 42.1% (active).
In the case of `NS(=O)(=O)c1ccc(NC(=O)COC(=O)c2cc3ccccc3oc2=O)cc1`, the inhibition is reported as 32.9% (active).
For `Cc1ccc(-c2cc(C(=O)N/N=C/C=C/c3ccccc3)n[nH]2)o1`, the inhibition was 36.6% (active).
